TNF death inh = blocks TNF-alpha induced death of Jurkat FADD-/- cells; Jurkat FADD-/- TNF necroptosis rescue, ATP luminescence, 24 h; 0 = TNF only, 100 = no-TNF cells; activation (protection from cell death), % at 10 µM; 220,000 compounds, 0.068% hits;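 active means activation, meaning protection from cell death, of at least 50% relative to plate controls; inactive means activation below 50%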;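 further: necroptosis triggered by 40 ng/mL TNF-alpha added together with compound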
HSV augment = increases HSV replication in cells | 220,000 compounds, 0.005% hits | maximum fold increase | HSV replication augmentation in cells, fold increase; in the data active means maximum fold increase above about 1.5; tested in PC3 cells
Hsp70 activator = switches on Hsp70 transcription; activation, % at 10 µM; 200,000 compounds, 0.04% hits; HeLa Hsp70 promoter luciferase reporter, luminescence; scaled: vehicle 0, proteasome-inhibitor control 100%; AID 1203;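 active means activation above the mean across all tested compounds plus 3 SD, cutoff set per campaign, cut at about 5.5% in these data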;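 further: 100% = MG132 at 30 µM as the positive control and 0% = DMSO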
S1P4 agonist = activates the human S1P4 receptor. 220,000 compounds, 0.35% hits. activation, % at 4.98 µM. S1P4-expressing cell line, agonist reporter assay. O95977; in the data active means activation above about 11%;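 further: 0% = DMSO vehicle and 100% = reference agonist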
Target sequence (O95977 whole entry, looked up): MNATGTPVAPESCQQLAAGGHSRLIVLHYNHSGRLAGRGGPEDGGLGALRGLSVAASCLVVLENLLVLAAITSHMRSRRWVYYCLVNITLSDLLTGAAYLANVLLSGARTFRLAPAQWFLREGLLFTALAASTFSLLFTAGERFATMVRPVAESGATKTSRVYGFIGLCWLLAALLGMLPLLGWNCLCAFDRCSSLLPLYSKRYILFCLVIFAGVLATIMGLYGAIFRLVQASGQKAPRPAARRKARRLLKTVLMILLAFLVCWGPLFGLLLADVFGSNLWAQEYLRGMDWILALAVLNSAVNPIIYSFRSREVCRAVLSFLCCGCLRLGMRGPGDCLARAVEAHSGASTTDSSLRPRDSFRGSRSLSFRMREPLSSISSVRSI
L929 necroptosis = blocks zVAD induced death of L929 cells | viability rescue, % at 10 µM | 220,000 compounds, 0.38% hits | L929 zVAD necroptosis rescue, ATP luminescence, 24 h; with zVAD 60 µM;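 active means activation, scaled between plate controls, above about 75%, limit read from the data; inactive means activation under that limit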;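 further: 0% = zVAD with DMSO and 100% = DMSO alone without zVAD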
S1P4 antag = antagonists of human S1P4 receptor; O95977; S1P4-expressing cells, antagonist mode, reporter read-out; inhibition, % at 4.98 µM; 220,000 compounds, 0.26% hits; in the data active means inhibition above about 29%;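 further: 0% = wells stimulated with agonist and 100% = vehicle wells without agonist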
S1P4 antag cf = confirmation of human S1P4 receptor antagonists. 520 compounds, 71% hits. inhibition, % at 4.98 µM. S1P4-expressing cell line, antagonist mode, reporter read-out. shares compounds with S1P4 antag; in the data active means inhibition above about 30%
S1P1 antagonist = blocks human S1P1, counter-screen for S1P4 antagonists; shares compounds with S1P4 antag; cell-based S1P1 antagonist counterscreen, inhibition; inhibition, % at 4.98 µM; 520 compounds, 37% hits; in the data active means inhibition above about 40%;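 further: receptor stimulated with S1P near its EC80; 0% = agonist stimulated wells and 100% = vehicle only wells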
The depositor's hits bear a star; i = inactive; . = no result given. Only some compounds are listed: those with a hit (about 1% of all), similar ones and a draw of the others.

SMILES	TNF death inh	HSV augment	Hsp70 activator	S1P4 agonist	L929 necroptosis	S1P4 antag	S1P4 antag cf	S1P1 antagonist
N#CC(C#N)=C1C=CC=CN1/C(=C\c1ccco1)C(=O)c1ccccc1	7	i	1	-1	0	66*	116*	119*
O=C(Nc1ccc(N2CCN(C(=O)c3ccc(Cl)cc3)CC2)cc1)c1ccc([N+](=O)[O-])o1	-11	i	0	-1	46	14	.	.
C(=N\Nc1nc2ccccc2[nH]1)/c1cccs1	12	i	0	2	26	-4	.	.
O=C(O)c1ccc(/C=N/Nc2nc3ccccc3[nH]2)cc1	-2	i	.	0	0	-9	.	.
COc1cc2c3nnc(-c4ccc(F)cc4)c-3cn(Cc3ccccc3)c2cc1OC	-7	.	0	-2	1	41*	85*	120*
CCn1nc(C)c(/C=N/NC(=S)Nc2ccc(Cl)cc2Cl)c1C	0	i	0	1	.	7	.	.
CC(C)OCCCNC(=O)NC(=O)c1ccc(Cl)cc1	2	i	0	-2	2	3	.	.
COc1ccccc1CCN=C(N)NS(=O)(=O)c1ccccc1	1	i	0	0	0	-5	.	.
O=C(c1cc(N2C(=O)C3C4CCC(C4)C3C2=O)ccc1Cl)N1CCN(c2ccccc2F)CC1 (stereo not drawn)	-1	i	0	0	0	-5	.	.
Cc1onc(-c2ccccc2Cl)c1C(=O)OCn1nnc2ccccc2c1=O	-1	i	0	-2	0	30*	11	4
COCCN(CCOC)c1ncnc2c1cnn2-c1ccc(Cl)cc1	2	i	0	-1	1	5	.	.
Nc1sc(-c2ccccc2)c(Cc2ccccc2)c1C(=O)O	0	i	0	1	0	-6	.	.
CCOc1ccc(C(=O)Oc2ccc(NC(C)=O)cc2)cc1	0	i	0	1	10	-15	.	.
COC(=O)COc1ccc(S(=O)(=O)N2CCN(c3ccccc3F)CC2)cc1	-1	i	0	2	0	29*	21	5
O=S1(=O)C=C(Sc2nc3ccccc3s2)c2ccccc21	-2	i	3	1	1	55*	113*	59*
O=C(Nc1nccs1)c1cc2c(s1)CCCCC2	52*	i	-1	2	7	16	.	.
COc1ccccc1C(c1nnnn1C(C)(C)C)N1CCN(C(=O)c2ccco2)CC1 (stereo not drawn)	-3	i	0	-2	0	7	.	.
CC(C)C(OC(=O)c1cccs1)C(=O)NCc1ccccc1 (stereo not drawn)	3	i	0	0	0	5	.	.
CCOc1ccc(N(CC(=O)Nc2cc(C)ccc2C)S(=O)(=O)c2c(C)[nH]c(=O)[nH]c2=O)cc1	0	i	.	-1	0	16	.	.
Cc1nc2ccc(NC(=O)c3nn(CC(C)C)c(=O)c4ccccc34)cc2s1	4	i	0	-2	5	40*	45*	23
Cc1ccc(-c2nc(NC(=O)c3nn(C)cc3[N+](=O)[O-])sc2C)cc1	-16	i	1	-8	22	78*	115*	-10
COc1ccc(CCNC(=O)c2ccccc2NC(=O)c2ccco2)cc1OC	-11	i	1	0	1	30*	8	1
COc1ccccc1-c1cc(C(=O)Nc2c(F)cc(F)cc2Br)no1	2	i	0	-1	0	41*	42*	16
CC(C)CC(=O)/C(=C\c1ccc(Cl)cc1Cl)n1cncn1	-6	i	0	-1	-1	53*	119*	96*
Cc1ccc(NC(=O)C(c2ccccc2)N(C)C)cc1Cl (stereo not drawn)	8	i	0	0	5	34*	31*	29
SMILES	TNF death inh	HSV augment	Hsp70 activator	S1P4 agonist	L929 necroptosis	S1P4 antag	S1P4 antag cf	S1P1 antagonist
COc1ccc(S(=O)(=O)N2c3ccccc3OCC2c2ccccc2)cc1 (stereo not drawn)	-17	i	0	-1	0	-9	.	.
CCC(=O)N1CCN(c2ccc(NC(=O)c3ccc([N+](=O)[O-])o3)cc2)CC1	-8	i	1	-3	50	78*	85*	74*
O=C(O)c1cccc(N2C(=O)C3C4C=CC(C4=C(c4ccccc4)c4ccccc4)C3C2=O)c1 (stereo not drawn)	1	i	0	1	0	-16	.	.
Cc1ccc2nc(Cl)c3nnnn3c2c1	-14	i	0	-1	1	27	.	.
O=C(C=C=Nc1ccccc1)C(=O)N=C=Cc1ccccc1	-26	i	.	0	7	42*	106*	24
CC(CCc1ccccc1)NC(=O)c1cccnc1 (stereo not drawn)	0	i	0	0	0	-13	.	.
COCC(=O)n1nc(-c2ccccc2)nc1NCc1ccc(F)cc1	3	i	0	-2	10	-2	.	.
CN(CCC#N)C(=O)COC(=O)c1ccccc1C(=O)c1ccc(Cl)c([N+](=O)[O-])c1	8	i	0	-2	61	55*	112*	53*
O=c1[nH]cnc2c1ncn2[C@@H]1O[C@H](CO)[C@@H](O)[C@H]1O	0	i	0	24*	3	-12	.	.
COc1ccc(NC(=O)Cn2ncc(Cl)c(Cl)c2=O)cc1S(=O)(=O)N1CCOCC1	6	i	0	3	47	33*	27	12
O=C(c1cccc(C(F)(F)F)c1)C1CCCN(C(=O)CCn2cnnn2)C1 (stereo not drawn)	3	i	.	-1	0	9	.	.
COc1ccc(C(=O)C(CN2CCOCC2)c2ccccc2)cc1F (stereo not drawn)	-12	i	0	-5	54	33*	46*	7
CCSc1ccc(-c2cccc([N+](=O)[O-])c2)nn1	1	i	0	0	5	8	.	.
Cc1ccc(C(=O)OCn2ncc(Cl)c(Cl)c2=O)cc1	-25	i	88*	-4	36	111*	115*	63*
C/C(=N\n1cnnc1)c1ccccc1	1	i	0	2	2	-5	.	.
O=C(Nc1c(F)cc(F)cc1Br)c1cc(-c2ccco2)on1	-3	i	0	-4	0	8	.	.
Cn1nc(-c2ccc(C(=O)Nc3cccc(Cl)c3)cc2)c2ccccc2c1=O	2	i	0	2	1	-7	.	.
COc1ccccc1C(c1nnnn1C(C)(C)C)N1CCCCCC1 (stereo not drawn)	-3	i	0	-5	0	32*	1	-19
CC1=CC(=O)C(C(C)C)=C/C1=N/OS(=O)(=O)c1ccccc1	-33	i	.	0	36	38*	79*	-19
N#CCCN1CCN(Cc2cc(-c3ccccc3)ccc2O)CC1	0	i	0	-1	0	39*	14	20
OC(c1cc(-c2ccc(Cl)cc2)nc2ccccc12)C1CCCCN1 (stereo not drawn)	-30	i	.	-2	-3	53*	95*	83*
Cn1cnc([N+](=O)[O-])c1S(=O)(=O)c1cccc(Cl)c1	-7	i	0	4	18	48*	47*	63*

Assay outcomes (PubChem BioAssay)
